Assay [1] addresses Protein kinase C gamma type (Homo sapiens) (UniProt P05129). The note with it: at 1 µM.
Assay [2] addresses T1, Protein kinase C iota type (Homo sapiens) (UniProt P41743).
T1 sequence (whole entry): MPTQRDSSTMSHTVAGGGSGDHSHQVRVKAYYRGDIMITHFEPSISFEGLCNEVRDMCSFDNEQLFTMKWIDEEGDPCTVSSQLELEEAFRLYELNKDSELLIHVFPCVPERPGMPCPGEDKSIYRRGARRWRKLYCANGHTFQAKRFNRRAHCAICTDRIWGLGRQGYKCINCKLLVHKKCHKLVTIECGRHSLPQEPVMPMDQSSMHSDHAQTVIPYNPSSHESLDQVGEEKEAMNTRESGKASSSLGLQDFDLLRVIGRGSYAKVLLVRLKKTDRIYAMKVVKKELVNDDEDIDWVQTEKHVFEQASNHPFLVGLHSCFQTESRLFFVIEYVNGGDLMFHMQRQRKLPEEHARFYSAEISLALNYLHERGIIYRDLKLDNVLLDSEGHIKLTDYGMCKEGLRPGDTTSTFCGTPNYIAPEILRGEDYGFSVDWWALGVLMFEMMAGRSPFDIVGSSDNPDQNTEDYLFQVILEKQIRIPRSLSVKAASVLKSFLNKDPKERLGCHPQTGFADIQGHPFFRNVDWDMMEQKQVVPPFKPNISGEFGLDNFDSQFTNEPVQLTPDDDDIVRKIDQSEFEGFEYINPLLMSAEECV
To be noted: at 0.1 µM.

Assay [3] has as its target T1, Protein kinase C iota type (Homo sapiens). The note with it: at 1 µM.
The target of assay [4] is Protein kinase C theta type (Homo sapiens) (UniProt Q04759). The note with it: at 0.1 µM.
Protein kinase C theta type (Homo sapiens), sequence (Q04759 whole entry, looked up): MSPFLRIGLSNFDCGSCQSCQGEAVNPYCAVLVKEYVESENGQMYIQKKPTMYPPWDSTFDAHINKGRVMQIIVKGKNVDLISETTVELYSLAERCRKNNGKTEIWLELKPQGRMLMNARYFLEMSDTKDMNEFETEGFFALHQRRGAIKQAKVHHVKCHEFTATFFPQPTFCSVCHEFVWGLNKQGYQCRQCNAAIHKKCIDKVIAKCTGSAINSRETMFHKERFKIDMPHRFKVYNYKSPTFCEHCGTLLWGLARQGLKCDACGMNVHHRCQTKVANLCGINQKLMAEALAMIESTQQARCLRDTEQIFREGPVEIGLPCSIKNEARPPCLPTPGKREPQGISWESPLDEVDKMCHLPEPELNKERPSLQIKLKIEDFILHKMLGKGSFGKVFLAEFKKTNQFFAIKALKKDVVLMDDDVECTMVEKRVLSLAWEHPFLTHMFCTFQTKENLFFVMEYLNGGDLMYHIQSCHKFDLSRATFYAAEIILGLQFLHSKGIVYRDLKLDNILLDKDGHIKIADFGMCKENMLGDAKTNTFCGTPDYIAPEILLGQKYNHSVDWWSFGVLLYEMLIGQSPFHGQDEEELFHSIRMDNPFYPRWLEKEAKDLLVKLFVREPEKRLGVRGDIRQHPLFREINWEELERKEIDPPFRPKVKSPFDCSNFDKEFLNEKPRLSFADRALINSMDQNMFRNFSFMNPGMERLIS
Assay [5] shares this target. The note with it: at 1 µM.
Assay [6] has as its target Protein kinase C beta type (Homo sapiens) (UniProt P05771). The note with it: at 0.1 µM.
For assay [7] the target is unchanged. To be noted: at 1 µM.
Assay [8] concerns the target T2, Serine/threonine-protein kinase D1 (Homo sapiens) (UniProt Q15139).
T2 sequence (whole entry): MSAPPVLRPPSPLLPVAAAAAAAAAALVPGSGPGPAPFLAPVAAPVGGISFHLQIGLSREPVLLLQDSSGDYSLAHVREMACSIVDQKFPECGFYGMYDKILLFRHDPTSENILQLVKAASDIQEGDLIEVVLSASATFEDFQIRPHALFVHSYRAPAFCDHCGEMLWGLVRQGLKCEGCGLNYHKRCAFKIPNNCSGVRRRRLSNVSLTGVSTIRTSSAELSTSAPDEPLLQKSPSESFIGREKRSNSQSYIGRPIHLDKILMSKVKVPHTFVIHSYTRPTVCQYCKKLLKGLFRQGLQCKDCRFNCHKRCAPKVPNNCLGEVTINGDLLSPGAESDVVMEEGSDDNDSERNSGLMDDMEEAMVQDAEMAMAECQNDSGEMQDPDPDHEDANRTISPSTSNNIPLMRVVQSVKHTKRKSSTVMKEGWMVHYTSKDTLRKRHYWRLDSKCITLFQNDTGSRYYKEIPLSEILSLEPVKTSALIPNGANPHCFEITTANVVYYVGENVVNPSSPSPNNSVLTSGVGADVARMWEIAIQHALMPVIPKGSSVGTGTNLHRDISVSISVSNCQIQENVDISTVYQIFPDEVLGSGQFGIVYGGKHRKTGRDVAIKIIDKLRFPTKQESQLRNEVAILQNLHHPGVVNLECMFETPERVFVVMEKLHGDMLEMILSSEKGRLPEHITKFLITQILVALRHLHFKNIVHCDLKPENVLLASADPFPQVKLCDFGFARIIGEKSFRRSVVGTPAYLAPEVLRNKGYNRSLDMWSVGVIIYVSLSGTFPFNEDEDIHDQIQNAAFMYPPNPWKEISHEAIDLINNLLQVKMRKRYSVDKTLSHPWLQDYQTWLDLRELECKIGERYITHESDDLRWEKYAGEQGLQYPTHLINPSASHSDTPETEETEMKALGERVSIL
To be noted: at 0.1 µM.

The target of assay [9] is T2, Serine/threonine-protein kinase D1 (Homo sapiens). To be noted: at 1 µM.
Assay [10] deals with T3, Serine/threonine-protein kinase D2 (Homo sapiens) (UniProt Q9BZL6).
T3 sequence (whole entry): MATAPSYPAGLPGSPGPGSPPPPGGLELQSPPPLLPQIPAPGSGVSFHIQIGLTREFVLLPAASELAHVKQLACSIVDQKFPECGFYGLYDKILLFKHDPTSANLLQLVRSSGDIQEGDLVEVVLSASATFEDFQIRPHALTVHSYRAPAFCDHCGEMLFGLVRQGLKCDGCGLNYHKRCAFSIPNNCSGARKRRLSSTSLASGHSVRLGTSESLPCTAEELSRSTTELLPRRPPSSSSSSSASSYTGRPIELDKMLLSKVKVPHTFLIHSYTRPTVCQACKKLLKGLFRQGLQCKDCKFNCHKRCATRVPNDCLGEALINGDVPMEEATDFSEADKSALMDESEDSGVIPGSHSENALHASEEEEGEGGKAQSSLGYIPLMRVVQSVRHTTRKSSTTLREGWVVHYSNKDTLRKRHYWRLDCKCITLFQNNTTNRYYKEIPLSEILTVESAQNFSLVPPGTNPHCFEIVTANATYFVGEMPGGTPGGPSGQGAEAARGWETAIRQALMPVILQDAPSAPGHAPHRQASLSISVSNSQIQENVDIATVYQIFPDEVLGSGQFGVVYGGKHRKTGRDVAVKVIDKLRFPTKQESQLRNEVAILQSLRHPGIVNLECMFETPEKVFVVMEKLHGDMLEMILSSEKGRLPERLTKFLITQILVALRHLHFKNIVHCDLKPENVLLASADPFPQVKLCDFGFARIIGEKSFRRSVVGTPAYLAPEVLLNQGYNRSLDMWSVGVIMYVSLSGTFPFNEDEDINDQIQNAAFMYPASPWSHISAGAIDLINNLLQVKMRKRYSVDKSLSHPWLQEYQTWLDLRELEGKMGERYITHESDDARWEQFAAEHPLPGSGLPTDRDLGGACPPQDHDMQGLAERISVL
To be noted: at 0.1 µM.

Assay [11] concerns the target T3, Serine/threonine-protein kinase D2 (Homo sapiens). The note with it: at 1 µM.
In assay [12] the target is T4, Serine/threonine-protein kinase D3 (Homo sapiens) (UniProt O94806).
T4 sequence (whole entry): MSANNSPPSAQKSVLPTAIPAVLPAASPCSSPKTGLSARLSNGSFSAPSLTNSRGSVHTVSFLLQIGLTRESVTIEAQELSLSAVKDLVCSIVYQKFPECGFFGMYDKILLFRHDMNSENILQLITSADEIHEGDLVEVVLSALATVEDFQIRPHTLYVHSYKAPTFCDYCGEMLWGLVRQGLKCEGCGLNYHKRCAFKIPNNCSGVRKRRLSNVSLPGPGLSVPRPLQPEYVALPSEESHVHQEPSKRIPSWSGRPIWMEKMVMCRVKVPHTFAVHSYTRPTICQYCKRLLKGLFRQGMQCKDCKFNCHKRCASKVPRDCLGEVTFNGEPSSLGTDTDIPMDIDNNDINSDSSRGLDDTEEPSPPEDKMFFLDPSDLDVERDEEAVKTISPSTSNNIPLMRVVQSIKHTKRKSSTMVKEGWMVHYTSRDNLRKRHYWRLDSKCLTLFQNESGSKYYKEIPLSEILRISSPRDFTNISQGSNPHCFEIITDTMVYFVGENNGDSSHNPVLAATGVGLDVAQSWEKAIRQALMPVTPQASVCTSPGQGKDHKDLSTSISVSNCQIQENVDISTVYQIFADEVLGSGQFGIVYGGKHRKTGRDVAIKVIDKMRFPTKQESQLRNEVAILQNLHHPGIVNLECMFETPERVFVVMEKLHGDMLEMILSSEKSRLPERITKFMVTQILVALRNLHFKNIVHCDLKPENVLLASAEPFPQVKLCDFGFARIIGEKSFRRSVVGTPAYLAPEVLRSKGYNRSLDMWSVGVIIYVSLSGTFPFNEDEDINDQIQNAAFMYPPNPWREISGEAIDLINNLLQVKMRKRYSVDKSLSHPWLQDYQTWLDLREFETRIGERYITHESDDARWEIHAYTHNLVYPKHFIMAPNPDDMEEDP
The note with it: at 0.1 µM.

Assay [13] deals with T4, Serine/threonine-protein kinase D3 (Homo sapiens). The note with it: at 1 µM.
For assay [14], the target named is T5, cGMP-dependent protein kinase 1 (Homo sapiens) (UniProt Q13976).
T5 sequence (whole entry): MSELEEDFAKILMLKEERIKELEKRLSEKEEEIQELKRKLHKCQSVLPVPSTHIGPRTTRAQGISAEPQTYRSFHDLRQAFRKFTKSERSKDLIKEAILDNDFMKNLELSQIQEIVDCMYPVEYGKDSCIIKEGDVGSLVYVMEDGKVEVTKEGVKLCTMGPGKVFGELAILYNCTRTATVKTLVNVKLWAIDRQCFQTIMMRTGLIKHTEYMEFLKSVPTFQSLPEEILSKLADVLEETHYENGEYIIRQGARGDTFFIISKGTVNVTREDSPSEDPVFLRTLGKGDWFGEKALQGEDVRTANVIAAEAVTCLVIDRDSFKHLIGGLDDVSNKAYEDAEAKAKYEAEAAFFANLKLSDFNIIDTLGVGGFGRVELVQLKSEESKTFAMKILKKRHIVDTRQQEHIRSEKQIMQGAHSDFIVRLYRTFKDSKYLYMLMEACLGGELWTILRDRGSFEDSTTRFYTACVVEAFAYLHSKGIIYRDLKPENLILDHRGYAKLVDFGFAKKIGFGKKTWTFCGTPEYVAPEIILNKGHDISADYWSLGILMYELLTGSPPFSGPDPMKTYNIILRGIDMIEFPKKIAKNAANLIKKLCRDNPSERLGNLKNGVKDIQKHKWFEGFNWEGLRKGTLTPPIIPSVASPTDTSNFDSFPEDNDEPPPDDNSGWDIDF
To be noted: at 0.1 µM.

The target in assay [15] is T5, cGMP-dependent protein kinase 1 (Homo sapiens). To be noted: at 1 µM.
Assay [16] addresses T6, cGMP-dependent protein kinase 2 (Homo sapiens) (UniProt Q13237).
T6 sequence (whole entry): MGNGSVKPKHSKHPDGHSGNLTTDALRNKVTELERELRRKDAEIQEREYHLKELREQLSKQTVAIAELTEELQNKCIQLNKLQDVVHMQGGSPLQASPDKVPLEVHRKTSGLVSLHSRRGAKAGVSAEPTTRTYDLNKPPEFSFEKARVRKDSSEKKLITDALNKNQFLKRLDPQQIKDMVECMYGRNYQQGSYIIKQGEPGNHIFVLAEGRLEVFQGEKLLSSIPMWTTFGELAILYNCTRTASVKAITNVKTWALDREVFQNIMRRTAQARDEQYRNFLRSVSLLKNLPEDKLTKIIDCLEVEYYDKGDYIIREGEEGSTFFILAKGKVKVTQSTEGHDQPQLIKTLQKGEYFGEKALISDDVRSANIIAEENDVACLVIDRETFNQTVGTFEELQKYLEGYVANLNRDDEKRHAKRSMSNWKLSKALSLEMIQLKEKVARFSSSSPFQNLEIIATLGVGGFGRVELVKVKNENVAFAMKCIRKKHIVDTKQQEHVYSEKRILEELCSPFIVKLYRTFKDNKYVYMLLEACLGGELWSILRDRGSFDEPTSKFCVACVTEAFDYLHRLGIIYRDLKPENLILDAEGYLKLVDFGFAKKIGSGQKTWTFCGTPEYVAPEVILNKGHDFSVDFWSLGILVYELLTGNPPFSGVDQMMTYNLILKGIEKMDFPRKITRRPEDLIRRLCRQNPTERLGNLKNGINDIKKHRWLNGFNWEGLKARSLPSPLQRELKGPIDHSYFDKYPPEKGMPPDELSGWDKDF
To be noted: at 0.1 µM.

In assay [17] the target is T6, cGMP-dependent protein kinase 2 (Homo sapiens). To be noted: at 1 µM.
For assay [18], the target named is T7, cAMP-dependent protein kinase catalytic subunit PRKX (Homo sapiens) (UniProt P51817).
T7 sequence (whole entry): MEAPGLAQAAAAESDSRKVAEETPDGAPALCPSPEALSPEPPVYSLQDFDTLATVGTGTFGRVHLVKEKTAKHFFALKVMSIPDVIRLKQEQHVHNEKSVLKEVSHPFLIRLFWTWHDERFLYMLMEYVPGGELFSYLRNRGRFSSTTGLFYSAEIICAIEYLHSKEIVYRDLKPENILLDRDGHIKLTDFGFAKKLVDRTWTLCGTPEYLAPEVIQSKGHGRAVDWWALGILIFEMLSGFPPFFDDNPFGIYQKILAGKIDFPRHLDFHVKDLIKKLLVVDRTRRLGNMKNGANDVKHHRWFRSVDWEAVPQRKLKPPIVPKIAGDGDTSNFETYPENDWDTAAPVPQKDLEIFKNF
The note with it: at 0.1 µM.

Assay [19] has as its target T7, cAMP-dependent protein kinase catalytic subunit PRKX (Homo sapiens). To be noted: at 1 µM.
The target in assay [20] is Rho-associated protein kinase 1 (Homo sapiens) (UniProt Q13464). To be noted: at 0.1 µM.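 Further: values are mean percent inhibition of ROCK1.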
Rho-associated protein kinase 1 (Homo sapiens), sequence (Q13464 2-1354 limits assumed): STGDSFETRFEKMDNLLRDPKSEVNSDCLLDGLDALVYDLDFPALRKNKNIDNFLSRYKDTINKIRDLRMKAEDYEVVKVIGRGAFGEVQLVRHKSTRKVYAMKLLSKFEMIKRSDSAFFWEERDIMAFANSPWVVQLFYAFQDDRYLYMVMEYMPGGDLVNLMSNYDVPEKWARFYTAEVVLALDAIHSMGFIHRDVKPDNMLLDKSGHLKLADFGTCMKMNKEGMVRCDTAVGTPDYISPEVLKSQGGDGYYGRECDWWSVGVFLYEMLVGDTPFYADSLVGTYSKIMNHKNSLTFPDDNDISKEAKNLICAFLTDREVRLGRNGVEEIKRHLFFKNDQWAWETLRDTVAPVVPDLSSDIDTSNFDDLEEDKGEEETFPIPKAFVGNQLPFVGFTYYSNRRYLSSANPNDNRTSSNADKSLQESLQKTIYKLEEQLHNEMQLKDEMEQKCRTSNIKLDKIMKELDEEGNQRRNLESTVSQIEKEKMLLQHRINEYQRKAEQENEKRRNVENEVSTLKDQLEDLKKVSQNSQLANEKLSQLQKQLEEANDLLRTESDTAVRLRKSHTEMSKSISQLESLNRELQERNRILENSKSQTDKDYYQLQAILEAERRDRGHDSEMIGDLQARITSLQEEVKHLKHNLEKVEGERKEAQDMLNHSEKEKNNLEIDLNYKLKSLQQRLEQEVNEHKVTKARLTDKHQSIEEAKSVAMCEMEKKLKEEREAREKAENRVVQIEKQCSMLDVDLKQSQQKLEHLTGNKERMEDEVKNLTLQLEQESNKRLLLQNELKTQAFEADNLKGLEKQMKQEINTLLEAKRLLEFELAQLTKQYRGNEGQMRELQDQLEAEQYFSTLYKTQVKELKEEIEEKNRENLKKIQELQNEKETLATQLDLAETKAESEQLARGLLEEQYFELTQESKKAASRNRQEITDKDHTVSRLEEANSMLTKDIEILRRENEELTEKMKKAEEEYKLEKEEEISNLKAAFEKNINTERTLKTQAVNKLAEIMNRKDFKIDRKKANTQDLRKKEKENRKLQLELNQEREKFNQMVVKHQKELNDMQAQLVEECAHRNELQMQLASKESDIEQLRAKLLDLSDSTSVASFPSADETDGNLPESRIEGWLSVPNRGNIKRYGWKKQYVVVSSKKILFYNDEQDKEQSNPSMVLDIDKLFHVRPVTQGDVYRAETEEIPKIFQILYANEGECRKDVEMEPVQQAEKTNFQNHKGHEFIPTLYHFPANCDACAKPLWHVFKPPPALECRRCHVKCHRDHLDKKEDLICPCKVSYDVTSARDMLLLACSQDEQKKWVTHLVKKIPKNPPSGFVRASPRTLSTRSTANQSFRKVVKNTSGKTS

The results in this text go back to ChEMBL document CHEMBL1961873, “Compounds: GSK PKIS; Assays: Nanosyn kinase panel” (2012).

Protein kinase C beta type (Homo sapiens), sequence (P05771 2-671 limits assumed): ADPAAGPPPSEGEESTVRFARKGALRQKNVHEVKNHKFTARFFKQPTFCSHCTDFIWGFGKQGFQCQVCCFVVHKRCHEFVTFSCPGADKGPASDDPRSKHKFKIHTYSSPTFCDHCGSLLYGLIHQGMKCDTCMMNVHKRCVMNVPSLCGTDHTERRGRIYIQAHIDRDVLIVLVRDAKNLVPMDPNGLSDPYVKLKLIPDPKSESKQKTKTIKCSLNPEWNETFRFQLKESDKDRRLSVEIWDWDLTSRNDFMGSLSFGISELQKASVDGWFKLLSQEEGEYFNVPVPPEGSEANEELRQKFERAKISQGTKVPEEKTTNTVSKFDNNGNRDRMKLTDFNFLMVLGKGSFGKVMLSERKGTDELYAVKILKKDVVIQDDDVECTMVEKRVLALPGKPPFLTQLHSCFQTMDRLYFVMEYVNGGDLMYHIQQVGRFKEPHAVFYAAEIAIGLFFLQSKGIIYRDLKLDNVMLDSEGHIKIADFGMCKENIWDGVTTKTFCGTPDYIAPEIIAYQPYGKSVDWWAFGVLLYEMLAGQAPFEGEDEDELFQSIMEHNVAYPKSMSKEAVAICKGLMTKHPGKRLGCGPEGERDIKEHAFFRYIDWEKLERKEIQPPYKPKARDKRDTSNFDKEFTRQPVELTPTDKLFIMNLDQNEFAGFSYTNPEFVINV

With `COc1ccc2cc(-c3c(-c4ccncc4)nc(-c4ccc([S+](C)[O-])cc4C)n3C)ccc2c1` (stereo not given), the inhibition was -0.38% in assay [1]; 0.41% in [2]; -0.63% in [3]; -1.05% in assay [4]; -1.26% in assay [5]; 0.04% in assay [6]. Further, the inhibition was 5.01% in assay [7]; -0.67% in assay [8]; -0.16% in [9]; -0.62% in assay [10]; 0.1% in assay [11]; -0.55% in assay [12]. Further, the inhibition in assay [13] was -0.05%; in assay [14] it was 0.69%; in assay [15], 0.56%; in assay [16], 0.02%; in assay [17], 0.21%; in [18], 0.49%. In addition, the inhibition in assay [19] was 1.21%; in assay [20] it was -0.64%.

As for `Nc1nccc(-c2c(-c3ccc(F)cc3)ncn2C2CCC(O)CC2)n1` (stereo not given), the inhibition in assay [1] was 2.37%; in assay [2], 1.25%; in assay [3], 0.01%; in assay [4], -0.81%; in [5], 0.4%; in assay [6] it was 1.56%. The inhibition was 16.3% in assay [7]; 0.14% in [8]; 18.5% in assay [9]; 0.03% in assay [10]; 23.3% in [11]; -0.31% in [12]. For the same compound, the inhibition in assay [13] was 19.4%; in [14], -1.29%; in assay [15] it was 0.27%; in assay [16], -0.66%; in assay [17] it was -0.24%; in assay [18] it was -0.76%. In addition, the values for the inhibition in [19] and in assay [20] were -0.96% and 0.4%, respectively.
